Bioassay records deposited in PubChem by National Center for Advancing Translational Sciences (NCATS).
PTAP TSG101 blk: blocks PTAP/TSG101 interaction to inhibit HIV-1 budding. Q99816. Fluorescence polarization, FITC-PTAP peptide / Tsg101 binding. Potency, µM (doses to about 115 µM), usual class: inhibitors. 340,000 tested, under 10 active; active = well fitted inhibition curve with a large enough effect in the main read-out, with a control signal flat, not every such curve was filed as active; inconclusive = small, poorly fitted or top-dose-only effect, or effect the other way, or a change in a side signal; inactive = no such curve, though single readings can be large or run the other way
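Compounds were pin-transferred onto Tsg101 binding domain (10 uM final) in HEPES pH 7.5 buffer, then FITC-PTAP peptide was added at 50 nM final. After 20 min at RT, polarization reported peptide displacement across a qHTS concentration series.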
KAT2A inh: inhibitors of human GCN5L2 histone acetyltransferase | AID 504327 | 0.21% of 390,000 active | Q92830 | Potency, µM (doses to about 58.9 µM), hits mostly inhibitors | GCN5L2 HAT assay, ThioGlo1 CoA-SH fluorescence
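qHTS, 1536-well. 20nM enzyme, pH 7.5 HEPES/EDTA/Tween-20 buffer; 15 min compound preinc., RT. Start: 75uM H3(1-25), 70uM AcCoA, 50uM ThioGlo1. Read Ex340/Em540 at t=0 (autofluorescence flag) and t=20 min.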
USP1-UAF1 inh: blocks the human USP1/UAF1 deubiquitinase complex; AID 743255; Potency, µM (series often up to 57.1 µM), hits mostly inhibitors; recombinant USP1/UAF1, Ub-Rhodamine cleavage fluorescence; 0.23% of 390,000 active; O94782; also: nearly all actives have a fitted effect of over 60% in size
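In this screen, compounds sit with the deubiquitinase complex (1nM) for 15 min at room temperature before Ub-Rho is added at 150nM final. Fluorescence rise is then followed for 6 reads every 60 seconds.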
VDR inhibitor: inhibitors of human vitamin D receptor | P11473 | VDR-SRC2-3 peptide fluorescence polarization, 2 h | Potency, µM, actives largely listed as inhibitors | 0.93% of 400,000 active | AID 504847
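Signal is fluorescence polarization, reporting how far test compounds block the interaction of VDR with the SRC2-3 coregulator peptide after a 2 h room-temperature incubation.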
PLK1 PBD block: PLK1 (human) polo-box domain binding inhibition; Plk1 PBD binding of FITC phosphopeptide, fluorescence polarization; Potency, µM, actives largely listed as inhibitors; 2.8% of 360,000 active; AID 720504; also: series mostly up to about 57 µM; nearly all actives have a fitted effect of over 65% in size
Target sequence (P53350 whole entry, looked up, the tested form may be a part): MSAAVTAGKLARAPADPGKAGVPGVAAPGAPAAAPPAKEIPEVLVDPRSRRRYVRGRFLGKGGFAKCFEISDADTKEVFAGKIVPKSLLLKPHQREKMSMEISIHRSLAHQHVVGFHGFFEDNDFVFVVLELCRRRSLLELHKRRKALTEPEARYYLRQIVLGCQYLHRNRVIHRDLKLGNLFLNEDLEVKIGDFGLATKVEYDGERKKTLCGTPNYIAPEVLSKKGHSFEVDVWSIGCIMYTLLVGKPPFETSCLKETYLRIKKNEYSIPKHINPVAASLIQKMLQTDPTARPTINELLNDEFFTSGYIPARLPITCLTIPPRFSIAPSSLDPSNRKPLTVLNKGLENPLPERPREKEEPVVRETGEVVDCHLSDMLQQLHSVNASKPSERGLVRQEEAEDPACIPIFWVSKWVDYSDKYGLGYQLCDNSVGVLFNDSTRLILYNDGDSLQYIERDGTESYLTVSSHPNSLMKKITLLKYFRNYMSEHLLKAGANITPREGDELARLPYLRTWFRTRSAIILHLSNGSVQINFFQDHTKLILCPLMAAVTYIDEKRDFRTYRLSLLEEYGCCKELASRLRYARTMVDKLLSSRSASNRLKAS
Large screens that a line does not name were inactive; ! = a repeat was not active. Only some compounds are listed: those with a hit (about 3% of all), similar ones and a draw of the others. Unless noted, calls follow the shape of the dose curve; as a rule, active = well fitted curve in the direction sought with a large enough effect; inconclusive = small, poorly fitted or top-dose-only effect, or another doubt; inactive = no such curve, though single readings can be large; an effect the other way counts as inactive or inconclusive.

Cc1cc(NC(=S)N(Cc2ccc(Cl)cc2)Cc2ccc(C(=O)O)cc2)ccc1Cl	KAT2A inh inconclusive, PLK1 PBD block 30µM
CC(=O)NC1C(=O)N(Cc2ccccc2)c2ccc(Br)cc21 (stereo unspecified)	VDR inhibitor inconclusive, PLK1 PBD block 26.7µM
CCC(C(=O)Nc1ccccc1Cl)n1nc(C)c2c(C)n(-c3ccccc3)nc2c1=O (stereo unspecified)	PLK1 PBD block 21.2µM
O=C(CCCn1c(=O)c2sccc2n(Cc2c(F)cccc2Cl)c1=O)NCc1ccccc1	none (no result: PTAP TSG101 blk, PLK1 PBD block)
CC(C)(C)C(=O)Nc1nc2c(s1)COc1ccccc1-2	VDR inhibitor inconclusive
COC(=O)C1CCN(C(c2ccccc2)c2sc3nc(-c4ccco4)nn3c2O)CC1 (stereo unspecified)	none (no result: PTAP TSG101 blk, PLK1 PBD block)
Cc1ccc(Sc2cnc(N)nc2C)cc1	PLK1 PBD block 27µM
N#C/C(=C\C=C\c1ccccc1)C(=O)NCc1cccnc1	VDR inhibitor inconclusive, PLK1 PBD block 24µM
CCCCNC(=O)/C(=C\c1ccc([N+](=O)[O-])o1)NC(=O)c1ccccc1	PLK1 PBD block 21µM
N#Cc1sc2nc(-c3ccccc3)cc(-c3ccco3)c2c1N	USP1-UAF1 inh 4µM, VDR inhibitor inconclusive, PLK1 PBD block inconclusive
Cc1ccccc1-n1ncc2c1CC(C)(C)CC2NC(=O)c1ccncc1 (stereo unspecified)	none
COC(=O)c1sccc1S(=O)(=O)N(CC(=O)Nc1cccc(C)c1C)c1ccc(C)c(C)c1	none (no result: PTAP TSG101 blk, PLK1 PBD block)
COc1cc(-c2cc(C(=O)Nc3ccc(O)cc3)c3ccccc3n2)cc(OC)c1OC	PLK1 PBD block 27µM
CC[C@@]12CCCN3CCc4c(n(c5ccccc45)[C@](O)(C(=O)OC)C1)[C@H]32	KAT2A inh 13µM! (no result: PTAP TSG101 blk, USP1-UAF1 inh, PLK1 PBD block)
CCc1ccc(NC(=O)CCn2cnc3ccccc3c2=O)cc1	none (no result: PTAP TSG101 blk, PLK1 PBD block)
O=C(O)CCCCCN1C(=O)C(O)=C(C(=O)/C=C/c2ccccc2)C1c1ccccc1[N+](=O)[O-] (stereo unspecified)	PLK1 PBD block 33.6µM
O=C(NC(NNc1ccc([N+](=O)[O-])cc1)(C(F)(F)F)C(F)(F)F)c1ccc(Cl)cc1	VDR inhibitor 79µM
COc1ccc(NS(=O)(=O)c2ccc(N3CCCC3)c(NC(=S)Nc3ccc(SC(F)F)cc3)c2)cc1	VDR inhibitor inconclusive, PLK1 PBD block 4.74µM
Cc1ccc(-c2ccc(C(=O)Nc3ccccc3)o2)c2ccccc12	USP1-UAF1 inh inconclusive, VDR inhibitor inconclusive
CN1C(=O)C(CC(=O)NC2CCCCC2)SC1=Nc1ccccc1 (stereo unspecified)	PLK1 PBD block 30µM
CC(Sc1nnc(NC2CCCCC2)s1)C(=O)Nc1ccc2c(c1)C(=O)c1ccccc1C2=O (stereo unspecified)	PLK1 PBD block inconclusive
Cc1cc(O)c(C(=O)/C=C/c2ccccc2Br)c(=O)o1	KAT2A inh inconclusive, VDR inhibitor inconclusive
CCOc1ccc(C(=S)NC2CCCCC2)cc1	PLK1 PBD block 27µM
Cc1nc(NC(=S)NC(=O)c2cncc(Br)c2)ccc1Br	VDR inhibitor inconclusive, PLK1 PBD block 21µM
COC(=O)c1nc(NC(=O)C(C)(C)C)n[nH]1	PLK1 PBD block 18.9µM
CCN(CC)c1ccc(/C=C/C(=O)c2ccc(Br)cc2)cc1	PTAP TSG101 blk inconclusive, USP1-UAF1 inh 28µM
O=C(Nc1ccc(F)cc1)N1CCN(c2ccccc2F)CC1	none (no result: PTAP TSG101 blk, PLK1 PBD block)
CCc1ccc(NC(=O)Cn2cnc3sc(C)c(S(=O)(=O)N4CCC(C)CC4)c3c2=O)cc1	none (no result: PTAP TSG101 blk, PLK1 PBD block)
COCCNC(=O)/C(C#N)=C/c1cccc(/C=C(\C#N)C(=O)NCCOC)c1	VDR inhibitor 35µM, PLK1 PBD block inconclusive
CCN(CCCNC(=O)CSc1cc(=O)n(C)c2ccccc12)c1ccccc1	none (no result: PTAP TSG101 blk, PLK1 PBD block)
CC1CC1C(=O)OCC(=O)Nc1ccccc1Oc1ccccc1 (stereo unspecified)	PLK1 PBD block 27µM
O=C(COc1cccc(Cl)c1)NNC(=S)Nc1ccccc1	VDR inhibitor inconclusive, PLK1 PBD block 24µM
COc1ccc(OCC(=O)NNC(=S)NC(=O)c2ccc([N+](=O)[O-])cc2)cc1	KAT2A inh inconclusive, PLK1 PBD block 24µM
COc1ccc(/C=C2\CCc3ccccc3C2=O)cc1Cn1cccn1	KAT2A inh 17.8µM
O=C(N/N=C/c1cccc([N+](=O)[O-])c1)c1nc2ccccc2c(=O)[nH]1	none
c1ccc2c(c1)[nH]c1c(N3CCOCC3)ncnc12	none
CCn1c(CN2CCN(c3cccc(Cl)c3)CC2)nc2c1c(=O)[nH]c(=O)n2C	none (no result: PTAP TSG101 blk, PLK1 PBD block)
CC(C)[C@H]1CN=C2N(C[C@H](C)NC(=O)CCC3CCCCC3)[C@H](Cc3ccc(O)cc3)CN21	PLK1 PBD block 13µM (no result: PTAP TSG101 blk)
CCN(CC(=O)NC(C)C)C(=O)c1ccc(S(=O)(=O)N(C)c2ccccc2OC)cc1	VDR inhibitor inconclusive, PLK1 PBD block 3µM
CCc1cc2c(cc3c(=O)n(CC(=O)NC4CCCCC4)ncn32)s1	none (no result: PTAP TSG101 blk, PLK1 PBD block)
Cc1ccc(CC(=S)N2CCOCC2)cc1	PLK1 PBD block 19µM
CS(=O)(=O)Nc1c(O)ccc2c1CCCC2C1=NCCN1 (stereo unspecified)	none (no result: PTAP TSG101 blk, USP1-UAF1 inh, PLK1 PBD block)
Cc1ccc(N(C)C(=O)c2cc(S(=O)(=O)N3CCOCC3)cn2C)cc1	none (no result: PTAP TSG101 blk, PLK1 PBD block)
CN(C(=O)CSc1nc2c(c(=O)[nH]1)CCCC2)c1ccccc1	none (no result: PTAP TSG101 blk, PLK1 PBD block)
CCOC(=O)c1c(C)n(CC)c2ccc(OC(=O)c3ccc([N+](=O)[O-])cc3)cc12	none
Cc1ccc(C)c(Cn2cc(S(=O)(=O)c3ccc(Cl)cc3)c(=O)c3cc(F)ccc32)c1	none (no result: PTAP TSG101 blk, PLK1 PBD block)
COc1cccc(-c2noc(COc3ccccc3Cl)n2)c1	none (no result: PTAP TSG101 blk, PLK1 PBD block)
O=c1ccc2[n+]([O-])c3ccc(O)cc3oc-2c1	KAT2A inh inconclusive, VDR inhibitor 11µM
O=C(NC1c2ccccc2-c2ccccc21)c1ccccc1	PLK1 PBD block 27µM
COc1ccccc1NC(=O)c1ccccc1NC(=O)c1ccccc1	none (no result: PTAP TSG101 blk, PLK1 PBD block)
O=C(NNc1ccc([N+](=O)[O-])cc1)c1ccccc1Cl	none
COc1ccc(NS(=O)(=O)c2ccc(N3CCCC3)c(NC(=S)Nc3cccc(C)c3C)c2)cc1	VDR inhibitor inconclusive, PLK1 PBD block 3.77µM
Cc1ccccc1C(=O)NC(=S)Nc1sc2c(c1C#N)CCCC2	PLK1 PBD block inconclusive
CN(Cc1ccco1)c1nc(-c2cccnc2)nc2ccccc12	VDR inhibitor 32µM (no result: PTAP TSG101 blk, USP1-UAF1 inh, PLK1 PBD block)
Cc1ccc2cc3cc(C(=O)N4CC(C)CC(C)C4)oc3nc2c1 (stereo unspecified)	PLK1 PBD block 13.4µM
O=C(NN=C1CCCCCC1)c1cc(-c2ccccc2)nc2ccccc12	PLK1 PBD block 3µM
CCOc1ccccc1CNC(=O)c1nc(-c2ccc(Cl)cc2)n2c1CCCCC2	none (no result: PTAP TSG101 blk, PLK1 PBD block)
CCCCC[C@H](O)/C=C/[C@H]1[C@H](O)CC(O)[C@@H]1C/C=C\CCCC(=O)O (stereo partly specified)	none (no result: PTAP TSG101 blk, USP1-UAF1 inh, PLK1 PBD block)
CCc1ccc(NC(=S)N(Cc2ccc(Cl)cc2)Cc2ccc(C(=O)O)cc2)cc1	KAT2A inh inconclusive, PLK1 PBD block 24µM
CCc1cc(N2CCOCC2)cc2c1[nH]c1ccccc12	PLK1 PBD block 24µM
O=C1C2C(C(=O)N1CC1CCCO1)C1C=CC2C12CC2 (stereo unspecified)	none (no result: KAT2A inh)
